Experimental data taken from PubChem BioAssay (NCI).
This is part of a sample that, as a whole, favours compounds with a hit. Of some 83,000 tested, about 20% had one in any assay.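 Growth was measured after 48 h exposure to one concentration of compound in 96-well plates. Values under 10 count as active.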 A number with no mark means an inactive call. The source made the active and inactive calls.

Tested on: MDA-MB-468 breast
Assay: NCI-60 one-dose screen, 48 h (100 = growth as untreated, 0 = no growth, -100 = all killed)
Settings: 10 µM unless noted

| SMILES | growth |
| --- | --- |
| COC(=O)C1CCCN(S(=O)(=O)/N=C2\NC(=O)NC2=C(Cl)Cl)C1 (stereo unspecified) | 32.8% |
| COc1cccc(-c2nc3sccn3c2-c2ccnc(NCCCNS(=O)(=O)c3ccc(Cl)cc3)c2)c1 | 34.3% |
| NS(=O)(=O)c1ccc(-n2cc(CN3CCCCC3)nn2)cc1 | 101% |
| COc1cc(-c2c3c(cn2CCN2CCCCC2)-c2oncc2CC3)cc(OC)c1OC | 94.6% |
| Clc1ccc2nc(CI)c(CI)nc2c1 | 55.6% |
| CCNC(=O)Oc1ccc(/C(=C(/C)c2ccccc2)c2ccc(OCCN3CCCC3)cc2)cc1 | 80.3% |
| CC[N+](C)(CC)CCCC(C)Nc1ccnc2cc(Cl)ccc12 (stereo unspecified) | 119% |
| CC/C(=C/c1cc(OC)ccc1O)c1ccc2cc(OC)ccc2[o+]1 | 45.8% |
| CC1(C(=O)O)NC(C(=O)O)Cc2c1[nH]c1ccccc21 (stereo unspecified) | 113% |
| CCCCCCCCCCC[C@@H](C[C@H]1OC(=O)[C@H]1CCCCCC)OC(=O)[C@@H](CC(C)C)NC=O | 101% |
| C#Cc1nc(/C=C/C(=O)c2nccn2C)cs1 | -28.5% (active) |
| Clc1ccc2c(NCCNc3nc(Cl)nc4ccccc34)ccnc2c1 | -88.6% (active) |
| CN(C)CCN1C(=O)c2cccc3c(-c4ccc(-c5nc6c7ccccc7c7ccccc7c6[nH]5)cc4)ccc(c23)C1=O | 108% |
| Oc1ccccc1N=Cc1ccccc1 | 91% |
| O=C(c1cccc(Br)c1)N1CCN(c2ccnc3cc(Cl)ccc23)CC1 | 66% |
| COc1cc2cc3c(nc2cc1OC)CCN3Cc1ccc(NC(=O)c2ccc(Cl)c(C(F)(F)F)c2)cc1 | 12.9% |
| COc1ccc(-c2nc3ccc(-c4nnc(SCC(=O)Nc5ccc(C(=O)/C=C/c6ccc(Cl)cc6)cc5)o4)cc3[nH]2)cc1 | 98.1% |
| CC[C@@H]1O[C@H](O[C@@H](c2cnc[nH]2)[C@H](NC(=O)c2nc([C@H](CC(N)=O)NC[C@@H](N)C(N)=O)nc(N)c2C)C(=O)N[C@H](C)[C@H](O)[C@H](C)C(=O)N[C@@H](C(=O)NCCc2nc(-c3nc(C(=O)NCCCCN=C(N)N)cs3)cs2)[C@@H](C)O)[C@H](O[C@@H]2O[C@H](CO)[C@H](O)[C@H](OC(N)=O)[C@@H]2O)[C@H](C)[C@@H]1C | 57% |

| SMILES | growth |
| --- | --- |
| CC(=O)c1cc(C)c(OC(=O)c2ccccc2)c(C)c1 | 94% |
| N#C/C(=C\C=C\c1ccc(-c2cc(Cl)ccc2Cl)o1)c1nc2ccccc2s1 | 109% |
| CS(=O)(=O)c1ccc(-c2cc3c(oc2=O)-c2ccccc2OC3O)cc1 (stereo unspecified) | 91.6% |
| COc1ccc2nc3cc(Cl)ccc3c(NCCNCC(O)CO)c2c1 (stereo unspecified) | -8.61% (active) |
| COc1cc(NCC(C)(O)CN(CC(C)C)CC(C)C)c2nc(C)ccc2c1 (stereo unspecified) | -11.4% (active) |
| OCCOSCCO | 98.2% |
| CN1CCN(Cc2ccc(NC(=O)c3cncc(C#Cc4cnc5cccnn45)c3)cc2C(F)(F)F)CC1 | 37.8% |
| Cc1ccc([N+](=O)[O-])cc1NC(=O)Nc1cccc(F)c1 | 26.9% |
| CCOC(=O)/C(O)=C(\C=N\C(=S)Nc1ccc(Cl)c(Cl)c1)C(=O)OCC | 102% |
| CN(C)CCNC(=O)c1cccc(-c2cnc3ccc(-c4ccc5c(c4)OCO5)nn23)c1 | 66.9% |
| Oc1ccccc1-c1nnc(SCc2ccc(O)c3ncccc23)n1-c1ccccc1 | 0.833% (active) |
| Cc1ccc(/C(C#N)=C/c2ccc3c(c2)OCO3)cc1 | 43.9% |
| Cc1cc(Cl)ccc1NC(=O)c1cc2ccccc2cc1O | -9.61% (active) |
| CCN1C(=O)N(CC)C2Nn3c(s/c(=C\c4ccccc4Br)c3=O)=NC21 (stereo unspecified) | 12.3% |
| COc1ccc(-c2nc(-c3ccccc3)c(-c3ccccc3)n2C2CC2)cc1OC1CCCCC1 | 58.8% |
| O=C(CCCCCCCCC(=O)Nc1cccc(C2=NCCN2)c1)Nc1cccc(C2=NCCN2)c1 | 118% |
| CC(=O)O[C@]1(C)CC[C@H]2[C@H](CNCCc3ccc(Cl)cc3)C(=O)O[C@@H]2C2=C(C)C(=O)C[C@H]21 | 47.3% |
| COC(=O)[C@]12CC[C@@H](C)[C@H](C)[C@@H]1C1=CC[C@@H]3[C@@]4(C)C(C#N)=CC(C)=C4CC[C@@]3(C)[C@]1(C)CC2 | 76.7% |
